Screening results: PubChem, The Scripps Research Institute Molecular Screening Center
Compounds with a hit are over-represented: about 4.1% of the library has one in this group of screens.
ssDAF-12 act: activators of S. stercoralis DAF-12 nuclear receptor. HEK293 ssDAF-12/GRIP1 lit1-tk-luc reporter, luminescence; % of 3 µM dafachronic acid response. activation, % at 6.8 µM. actives 1% (n = 370,000). AID 652126;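 active means activation above the mean over all tested compounds plus 3 SD, cut at about 0.9% in these data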;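 further: 0% = DMSO-only wells and 100% = 3 µM delta7-dafachronic acid wells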
DAX1 inh-1: NR0B1 (DAX1) inhibition | HEK293 Gal4-DAX1 luciferase reporter, luminescence | inhibition, % at 6.75 µM | actives 0.99% (n = 340,000);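 active means inhibition above the mean over all tested compounds plus 3 SD, cut at about 4.2% in these data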;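 further: 0% = DAX1-transfected cells with DMSO and 100% = empty-vector control cells with DMSO; inhibition shows as a rise in luminescence from relieved DAX1 repression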
Target sequence (P51843 207-470 limits assumed): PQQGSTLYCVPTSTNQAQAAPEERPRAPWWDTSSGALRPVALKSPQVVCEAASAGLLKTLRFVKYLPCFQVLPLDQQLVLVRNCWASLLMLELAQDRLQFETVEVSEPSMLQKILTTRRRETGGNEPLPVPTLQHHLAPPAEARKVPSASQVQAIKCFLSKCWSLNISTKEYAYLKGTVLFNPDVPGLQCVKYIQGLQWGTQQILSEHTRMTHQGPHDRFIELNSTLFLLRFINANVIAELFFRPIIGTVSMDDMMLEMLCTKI
hgDAF-12 ag: activates the H. glycines DAF-12 receptor ligand-binding domain; HEK293 GAL4-hgDAF12 UAS-luciferase reporter, agonist luminescence; normalized to butyrate control; activation, % at 6.8 µM; actives 1.8% (n = 370,000); AID 687014;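 active means activation above a cutoff set at the mean of all screened compounds plus 3 SD, cut at about 10% in these data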;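 further: 0% = DMSO wells and 100% = sodium butyrate wells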
DAX1 inh-2: DAX1 (NR0B1) inhibition, primary screen; HEK293T StAR-luciferase reporter, SF-1/DAX-1 repression relief; AID 652010; actives 1.1% (n = 370,000); inhibition, % at 6.8 µM;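 active means inhibition above the mean over all tested compounds plus 3 SD, cut at about 3.6% in these data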;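 further: 0% = DAX-1 cells with DMSO and 100% = cells lacking DAX-1 with DMSO; higher inhibition means more luminescence from relief of DAX-1 repression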
hcDAF-12 act: H. contortus DAF-12 activation, primary screen | actives 1.4% (n = 370,000) | activation, % at 6.8 µM | AID 652067 | HEK293 hcDAF-12 lit1-tk-luc reporter, luminescence; 0% DMSO, 100% Δ7-dafachronic acid;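 active means activation above the mean of all tested compounds plus 3 SD, cut at about 5.5% in these data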;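 further: 100% = response to 3 µM Δ7-dafachronic acid high control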
Active calls of the source: *; x = no result given.

SMILES	ssDAF-12 act	DAX1 inh-1	hgDAF-12 ag	DAX1 inh-2	hcDAF-12 act
CCN(CC)C(=O)N1CCC(NC(=O)c2ccccc2)CC1	-0.9	4.7*	2.8	0.0	-2.2
O=C(NCCc1ccc(F)cc1)Nc1ccc2c(c1)OCO2	-0.4	2.8	8.9	1.8	2.3
O=C(CN1C(=O)C(=O)N(CCC2=CCCCC2)C1=O)Nc1ccc(F)cc1F	-1.5	-0.5	6.4	0.0	1.6
NC(=O)C(=O)N/N=C/c1c[nH]c2ccc(Br)cc12	0.0	4.5*	-0.1	0.1	-0.3
Cc1ccc(F)cc1C(=O)N1CCCC(c2cc(C(=O)NCc3ccccc3)no2)C1 (centres undefined)	-1.4	x	2.2	4.0*	-1.3
O=C(COC(=O)CN1C(=O)NC2(CCCC2)C1=O)Nc1ccccc1C(F)(F)F	-1.2	12.0*	0.3	1.5	0.2
CCn1c(=O)n(CC(=O)N2CCC(C)CC2)c(=O)c2ccccc21	-1.7	x	1.3	-0.2	-0.6
O=C(NC1CCCCCC1)c1ccc(=O)n(Cc2ccccc2)n1	-1.6	4.5*	-1.7	-0.4	-1.3
COc1ccc(-c2nc(SC)n(S(=O)(=O)c3ccccc3)n2)cc1	1.0*	-0.4	5.1	1.4	-0.2
Cn1c(C(=O)NC2CCCCC2)cc2sccc21	0.3	1.4	8.2	2.4	6.0*
NC(=O)CCn1c(C(=O)c2cccc([N+](=O)[O-])c2)c2ccccc2[n+]1[O-]	1.1*	0.3	0.9	0.7	2.9
O=C(NCc1ccccn1)c1ccc(Cl)s1	-0.9	1.4	-1.3	0.2	0.8
COc1ccc(C2SCC(C(=O)O)N2C(C)=O)cc1OC (centres undefined)	-1.4	8.4*	0.4	0.0	4.2
O=C(Nc1ccccc1)OC1CCCCc2cccnc21 (centres undefined)	1.7*	-0.2	-0.7	0.2	-1.1
CCOc1ccccc1CN1CCNC(=O)C1CC(=O)N(C)CCC1CCOCC1 (centres undefined)	-1.0	1.8	-1.5	-0.3	1.0
C=CCn1c(COc2ccc(C)cc2)nnc1SCC(=O)Nc1cc(Cl)cc(Cl)c1	-1.6	x	-1.6	-1.5	-1.6
CC(=O)c1ccc(NC(=O)[C@@]2(CC(=O)O)CC(/C=C/c3ccccc3)=NO2)cc1	-0.7	0.4	-0.8	-0.3	-0.4
COC(=O)[C@]12C[C@H](CC(=O)NCCc3ccccc3OC)C(=O)N(Cc3ccc(Cl)cc3Cl)C1=C[C@H](C(C)C)O[C@@H]2C1CC1	-1.0	x	1.9	-1.5	-0.2
Cc1cccnc1NC(=S)Nc1ncccc1C	0.3	4.8*	11.4*	1.6	3.1
CCOc1cc(C(=S)N2CCOCC2)ccc1OC(=O)/C=C/c1ccc(OC)c(OC)c1	-1.6	-1.5	10.8*	-0.4	-1.4
O=C1[C@H]2C[C@@]3(n4ccc5ccccc54)c4ccccc4N(S(=O)(=O)c4ccccc4)[C@H]3N2C(=O)CN1Cc1ccccc1	-0.5	x	-2.4	0.6	1.2
Cn1c(/C(C#N)=C(\O)c2cc(Cl)sc2Cl)nc2ccccc21	-0.8	0.9	2.4	3.0	3.2
O=C(CN1CCOc2ccccc21)NC1CC1	2.1*	2.8	1.9	0.6	6.5*
O=C(C1CCC(CNc2c(N3CCCCC3)c(=O)c2=O)CC1)N1CCN(C2CCCCC2)CC1 (centres undefined)	-1.8	4.4*	-0.8	1.2	-1.1
O=C(OC12CCCN(C1)/C(=C/c1cccc(Cl)c1)C2)C1CCCC1 (centres undefined)	-0.8	x	1.6	1.2	-1.5
SMILES	ssDAF-12 act	DAX1 inh-1	hgDAF-12 ag	DAX1 inh-2	hcDAF-12 act
COc1ccc(CNc2ccc3c(c2)ncn3-c2ccccc2OC)cc1	-0.8	0.5	1.1	-0.4	-1.9
Cc1cc(Cl)ccc1Nc1ncccc1C(N)=O	-0.6	9.6*	8.5	1.0	1.7
CN(CCc1ccccn1)C(=O)c1cc2ccccn2n1	-0.5	x	-1.2	0.5	-0.6
O=S1(=O)c2ccc(N3CCSCC3)cc2Oc2ccccc2CN1Cc1cn(Cc2ccc(C(F)(F)F)cc2)nn1	-1.6	x	-2.0	-0.1	-1.7
CC[C@@H](C)[C@@H]1CN([C@@H](C)CN2CCC[C@H]2CN2C(N)=NC[C@@H]2Cc2ccccc2)C(=N)N1CCc1ccc(Cl)c(Cl)c1	x	5.2*	x	x	x
O=C(Nc1cccc(O)c1)c1cc(-c2ccco2)on1	-1.3	1.2	11.1*	0.8	1.0
CCOc1ccc(NC(=O)C(c2ccccn2)N(C(=O)CCl)c2ccc(OCC)cc2)cc1 (centres undefined)	x	2.6	x	x	x
COc1ccc(C2C(C(=O)Nc3ccc(F)cc3)CCC(=O)N2c2ccc(OC)cc2)cc1 (centres undefined)	-1.3	x	-0.9	-0.1	-1.2
Oc1[nH]c2ccccc2c1N=Nc1ccc(F)cc1	0.9	1.5	11.8*	2.4	4.0
CC(C)c1ccc(NC(=O)C2CC3CCC2C3)cc1 (centres undefined)	-0.6	6.0*	9.4	1.4	-0.1
CCOC(=O)COc1ncn(-c2ccccc2)n1	-0.8	0.0	-0.8	-0.1	0.4
Cc1ccc(NC(=O)Nc2ccccc2CC[N+](=O)[O-])cc1	-0.2	x	5.8	0.0	5.8*
CC(=O)Nc1ccc(N=Cc2c(O)c3ccccc3oc2=O)cc1	-0.7	-0.1	-0.9	-0.4	-0.2
O=C(c1ccc(Br)s1)N1CCc2ccccc2C1	-0.6	1.9	2.3	3.9*	2.3
COc1ccc(CNS(=O)(=O)CC2NCc3ccc(C)cc32)cc1 (centres undefined)	-1.0	x	-1.1	-0.4	1.3
CNc1nnc(-c2ccc(OC)cc2)s1	-1.1	5.3*	10.7*	1.6	1.8
CCCC[C@H](C(=O)N(CC)c1ccccc1)[C@@H](O)c1ccc(Cl)cc1	-0.1	x	1.9	-1.0	-2.2
O=C(NCCc1ccc(Cl)cc1)c1ccc2c(c1)ncn2C1CCCCC1	-1.4	x	-1.1	-0.8	-3.4
Cc1ccc(N(CC(=O)NCCc2ccccc2)C(=O)CCC(=O)Nc2cc(C)ccn2)cc1	-0.8	5.4*	0.5	-0.5	0.9
Cc1cccnc1NC(=S)NCCc1ccccc1	0.8	1.6	11.5*	1.3	1.0
COc1cccc(NC(=S)Nc2cc(C)cc(C)n2)c1	1.7*	5.3*	6.2	1.0	4.9
CCc1c(C)nc2cc(-c3ccc(Cl)cc3)[nH]n2c1=O	-0.2	4.8*	10.9*	1.9	3.0
COc1ccc(-c2csc(NC(=O)c3ccoc3C)n2)cc1	-1.5	1.9	10.7*	1.7	1.1
CCCNC(=O)c1csc(Nc2cccc3ccccc23)n1	-1.4	-1.8	0.7	-0.1	1.4
COc1ccc(NC(=S)N/N=C/c2ccc(F)cc2)cc1OC	-1.3	-0.4	11.2*	1.9	-0.2
COc1ccc(C2C(C(=O)Nc3ccc(C)c(C)c3)CCC(=O)N2c2ccc(OC)cc2)cc1 (centres undefined)	-1.2	x	-4.6	-0.3	-2.4
COC(=O)[C@]12C[C@H](CC(=O)NCCCN3CCCC3=O)C(=O)N(Cc3ccc4c(c3)OCO4)C1=C[C@H](C(C)C)O[C@@H]2C1CC1	-0.1	x	1.1	-0.6	-2.1
O=C(CCc1nnc(CCCc2ccccc2)o1)NCCCC1CCCC1	-0.4	0.2	11.1*	0.5	0.9
